Compound activity: PubChem, National Center for Advancing Translational Sciences (NCATS)
An excerpt weighted towards active compounds, which were near 3.5% of everything screened.
KDM4E inh – blocks human JMJD2E demethylase activity | B2RXH2 | JMJD2E catalytic domain, FDH-coupled NADH fluorescence (FDH is formaldehyde dehydrogenase) | Potency, µM (titrated, usually from 57.1 µM), most hits filed as inhibitors | 230,000 tested, 1.6% active | AID 2147; active = well fitted inhibition curve with a large enough effect, not every such curve was filed as active; inconclusive = small, poorly fitted or top-dose-only effect, or another doubt; inactive = no such curve, though single readings can be large or run the other way; note: nearly all actives have a fitted effect of over 50% in size
Tau fluor cs – counter-screen for tau fibril formation inhibitors; tau K18 P301L Alexa594 fluorescence, heparin fibrillization; Potency, µM (series often up to 57.7 µM); 280,000 tested, 0.93% active; AID 1463; note: nearly all actives have a fitted effect of over 55% in size
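Human tau K18 P301L (15 uM unlabeled, 0.24 uM Alexa 594-labeled) in 100 mM sodium acetate pH 7 with 20 uM heparin, 6 hr at 37 C. ThT 30 uM added, 1 hr ambient; Alexa 594 FP and total fluorescence read at 555/632 nm.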
TexasRed fluor – alters Texas Red total fluorescence, flagging assay interference. TRb/SRC2 Texas Red total fluorescence interference. Potency, µM (top dose mostly 106 µM). 280,000 tested, 0.29% active; active = well fitted curve in either direction with a large enough effect; inconclusive = small, poorly fitted or top-dose-only effect
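Human TRβ ligand-binding domain (0.6 uM) and Texas Red SRC2 peptide (20 nM) in Tris buffer with 1 uM T3 and 5% DMSO were incubated with pinned compound for 5 hr at ambient temperature. Total fluorescence was computed as S + 2P (555/632 nm).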
TRb SRC2 PPI – TRbeta-SRC2 interaction inhibition. TRbeta-SRC2 peptide binding, fluorescence polarization; receptor liganded with 1 µM T3. P10828. 280,000 tested, 0.065% active. Potency, µM (top dose mostly 106 µM), most hits filed as inhibitors; note: nearly all actives have a fitted effect of over 50% in size
Target sequence (P10828 whole entry, looked up): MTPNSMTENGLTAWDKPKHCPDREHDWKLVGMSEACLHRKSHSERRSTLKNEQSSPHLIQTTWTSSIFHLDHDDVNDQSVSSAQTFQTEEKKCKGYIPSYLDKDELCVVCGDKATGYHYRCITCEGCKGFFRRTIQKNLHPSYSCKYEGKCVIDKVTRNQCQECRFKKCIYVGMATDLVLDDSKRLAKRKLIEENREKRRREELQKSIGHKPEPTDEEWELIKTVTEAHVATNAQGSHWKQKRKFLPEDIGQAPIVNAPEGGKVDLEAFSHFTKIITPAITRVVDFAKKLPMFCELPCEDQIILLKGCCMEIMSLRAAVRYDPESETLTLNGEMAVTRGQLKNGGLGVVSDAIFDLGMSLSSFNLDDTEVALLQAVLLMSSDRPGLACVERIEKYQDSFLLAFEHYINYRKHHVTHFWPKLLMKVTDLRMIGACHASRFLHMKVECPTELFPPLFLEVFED
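Quantitative HTS by FP: 0.6 uM TRb LBD, 20 nM labeled SRC2 20-mer, 1 uM T3, 5% DMSO; 5 hr ambient incubation; % activity per concentration and potencies from concentration series.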
Tau fibril FP – inhibitors of human tau fibril formation; P10636; K18 P301L tau heparin fibrillization, Alexa594 FP, 6 h; Potency, µM (titrated, usually from 57.7 µM), actives largely listed as inhibitors; 280,000 tested, 0.39% active; AID 1468; note: nearly all actives have a fitted effect of over 55% in size
Target sequence (P10636 561-689 P618L limits assumed): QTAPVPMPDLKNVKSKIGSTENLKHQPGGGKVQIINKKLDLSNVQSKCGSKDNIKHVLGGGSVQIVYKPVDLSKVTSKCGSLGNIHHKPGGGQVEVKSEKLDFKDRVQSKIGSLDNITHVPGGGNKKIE
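Recombinant K18 P301L […], labeled with Alexa 594 at 0.24 uM over 15 uM unlabeled; heparin inducer 20 uM final; 37 C, 6 hr; FP endpoint.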
Tau fibril ThT – inhibitors of human tau fibril formation, thioflavin T binding; P10636; recombinant tau K18 P301L, heparin-induced fibrillization, ThT fluorescence; Potency, µM (doses to about 57.4 µM), hits mostly inhibitors; 270,000 tested, 2.1% active; note: nearly all actives have a fitted effect of over 55% in size
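Fibril formation assay: tau K18 P301L at 15 uM with trace Alexa 594 label, heparin inducer 20 uM, pH 7 sodium acetate buffer, 37 C for 6 hr; endpoint ThT signal.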
A number is an active result; [ ] = another dose, or the depositor's remark. Unless noted, calls come from the whole dose curve; as a rule, active = well fitted curve in the direction sought with a large enough effect; inconclusive = small, poorly fitted or top-dose-only effect, or another doubt; inactive = no such curve, though single readings can be large; an effect the other way counts as inactive or inconclusive.

What do the screens show for `CC(=O)N1CCN(c2ccc(NCc3ccc4c(c3)OCO4)cc2)CC1`?
KDM4E inh: inconclusive; Tau fluor cs: inconclusive; TexasRed fluor: inactive; TRb SRC2 PPI: 40µM; Tau fibril FP: inconclusive; Tau fibril ThT: 16µM

Results for Cc1ccccc1Nc1nnc(-c2ccc(C)c(S(=O)(=O)N3CCOCC3)c2)c2ccccc12 ?
Tau fluor cs: inactive; TexasRed fluor: inactive; TRb SRC2 PPI: inactive; Tau fibril FP: inactive; Tau fibril ThT: inactive

Results for Brc1ccc(-c2cnnc(N3CCCC3)n2)cc1 ?
KDM4E inh: inactive; Tau fluor cs: inactive; TexasRed fluor: inactive; TRb SRC2 PPI: inactive; Tau fibril FP: inactive; Tau fibril ThT: inconclusive

How did Cc1ccc(-n2c(=O)c3c(n4cnnc24)-c2ccccc2CC32CCCCC2)cc1 do in these assays?
KDM4E inh: inactive; Tau fluor cs: inactive; TexasRed fluor: inactive; TRb SRC2 PPI: inactive; Tau fibril FP: inactive; Tau fibril ThT: inactive

Results for N#Cc1ncc(-c2ccc3c(c2)OCCOCCOCCOCCO3)nc1C#N ?
KDM4E inh: inactive; Tau fluor cs: inactive; TexasRed fluor: inactive; TRb SRC2 PPI: inactive; Tau fibril FP: inconclusive; Tau fibril ThT: 20µM

Results for COC(=O)C1=CN(C2CCCCC2)C=C(C(=O)OC)C1c1ccc2c(c1)OCO2 ?
KDM4E inh: inconclusive; Tau fluor cs: inactive; TexasRed fluor: inactive; TRb SRC2 PPI: inactive; Tau fibril FP: inactive; Tau fibril ThT: inactive

How did CC(C)(C)C1CCc2c(C(=O)NNC(=O)CCCC(=O)O)csc2C1 (stereo unspecified) do in these assays?
KDM4E inh: inactive; Tau fluor cs: inactive; TexasRed fluor: inactive; TRb SRC2 PPI: inactive; Tau fibril FP: inactive; Tau fibril ThT: inactive

Results for COc1cccc(/C=N/N2C(=O)C3C4c5ccccc5C(c5ccccc54)C3C2=O)c1OC (stereo unspecified) ?
KDM4E inh: inactive; Tau fluor cs: inactive; TexasRed fluor: inactive; TRb SRC2 PPI: inactive; Tau fibril FP: inactive; Tau fibril ThT: inactive

Results for Cn1ccnc1C(=O)c1ccc(NN)c([N+](=O)[O-])c1 ?
KDM4E inh: inactive; Tau fluor cs: inconclusive; TexasRed fluor: inactive; TRb SRC2 PPI: inactive; Tau fibril FP: inactive; Tau fibril ThT: 22µM

How did CCOC(=O)N1CCC(=NNc2ccc(S(N)(=O)=O)cc2[N+](=O)[O-])CC1 do in these assays?
KDM4E inh: inactive; Tau fluor cs: inactive; TexasRed fluor: inactive; TRb SRC2 PPI: inactive; Tau fibril FP: inactive; Tau fibril ThT: 5µM

How did O=C(NCCNc1ccc(Cl)cc1[N+](=O)[O-])c1cccnc1 do in these assays?
KDM4E inh: inactive; Tau fluor cs: inactive; TexasRed fluor: inactive; TRb SRC2 PPI: inactive; Tau fibril FP: inactive; Tau fibril ThT: inconclusive

How did CCC(=O)N1CCN(c2ccc(NC(=S)NC(=O)c3ccc(OC)c([N+](=O)[O-])c3)cc2)CC1 do in these assays?
KDM4E inh: inactive; Tau fluor cs: inconclusive; TexasRed fluor: inactive; TRb SRC2 PPI: inactive; Tau fibril FP: inconclusive; Tau fibril ThT: 2.5µM

Results for Cc1ccc2c(c1)c1ccc3c(c1n2C)C(=O)C=CC3=O ?
KDM4E inh: inconclusive; Tau fluor cs: 0.89µM[quencher]; TexasRed fluor: inactive; TRb SRC2 PPI: inactive; Tau fibril FP: inconclusive

How did O=Cc1[nH]c2ccccc2c1N(C(=O)CCl)c1ccc([N+](=O)[O-])cc1 do in these assays?
KDM4E inh: inactive; Tau fluor cs: inconclusive; TexasRed fluor: inactive; TRb SRC2 PPI: inactive; Tau fibril FP: inconclusive; Tau fibril ThT: 16µM

What do the screens show for `O=C1/C(=C/c2ccncc2)SC(=S)N1Cc1ccccc1`?
KDM4E inh: inactive; Tau fluor cs: inactive; TexasRed fluor: inactive; TRb SRC2 PPI: inactive; Tau fibril FP: inactive; Tau fibril ThT: inconclusive

Results for Cc1ccc(N2C(=O)C(Cl)=C(Nc3c(C)n(C)n(-c4ccccc4)c3=O)C2=O)cc1 ?
KDM4E inh: inconclusive; Tau fluor cs: inactive; TexasRed fluor: inactive; TRb SRC2 PPI: inactive; Tau fibril FP: inconclusive; Tau fibril ThT: 28µM

Results for CC(=O)Nc1ccc(-c2csc(Nc3cc(C)ccn3)n2)cc1 ?
KDM4E inh: inactive; Tau fluor cs: 16µM[quencher]; TexasRed fluor: inactive; TRb SRC2 PPI: inactive; Tau fibril FP: inactive; Tau fibril ThT: 7.1µM

Results for O=c1[nH]cnc2c1ncn2C1CC(O)C(CO)O1 (stereo unspecified) ?
KDM4E inh: inactive; Tau fluor cs: inactive; TexasRed fluor: inactive; TRb SRC2 PPI: inactive; Tau fibril FP: inactive; Tau fibril ThT: inactive

How did O=C(O)/C=C\C(=O)Nc1ccc(N2CCN(c3ccc(Cl)c(Cl)c3)CC2)cc1 do in these assays?
KDM4E inh: inconclusive; Tau fluor cs: inconclusive; TexasRed fluor: inconclusive; TRb SRC2 PPI: inconclusive; Tau fibril FP: inconclusive; Tau fibril ThT: 2.2µM

What do the screens show for `CCn1c(=O)c([N+](=O)[O-])c(NCCc2ccc(OC)c(OC)c2)c2ccccc21`?
KDM4E inh: inactive; Tau fluor cs: inactive; TexasRed fluor: inactive; TRb SRC2 PPI: inactive; Tau fibril FP: inactive; Tau fibril ThT: inactive

What do the screens show for `Cc1ccccc1C(=O)Nc1nnc(S(=O)(=O)N2CCCCCC2)s1`?
Tau fluor cs: inactive; TexasRed fluor: inactive; TRb SRC2 PPI: inactive; Tau fibril FP: inactive; Tau fibril ThT: 14.1µM

What do the screens show for `Cc1ccc(NC(=S)NNc2ccc([N+](=O)[O-])cc2S(=O)(=O)Nc2ccccc2C(=O)O)cc1C`?
KDM4E inh: inconclusive; Tau fluor cs: inconclusive; TexasRed fluor: inactive; TRb SRC2 PPI: inactive; Tau fibril FP: inconclusive; Tau fibril ThT: 7.94µM

Results for COC(=O)c1ccc(NC(=O)C(=O)N2CCN(C(=S)NCCc3ccccc3)CC2)cc1 ?
KDM4E inh: inactive; Tau fluor cs: inconclusive; TexasRed fluor: inactive; TRb SRC2 PPI: inactive; Tau fibril FP: inconclusive; Tau fibril ThT: inconclusive

What do the screens show for `Cc1cc([N+](=O)[O-])cc(/C=N\NC(=O)C2COc3ccccc3O2)c1O` (stereo unspecified)?
KDM4E inh: inconclusive; Tau fluor cs: inconclusive; TexasRed fluor: inactive; TRb SRC2 PPI: inactive; Tau fibril FP: inactive; Tau fibril ThT: 13µM

How did O=C(Cc1csc(N2CCOCC2)n1)N/N=C/c1ccc(O)c(O)c1O do in these assays?
KDM4E inh: 8.9µM; Tau fluor cs: inconclusive; TexasRed fluor: inactive; TRb SRC2 PPI: inactive; Tau fibril FP: 32µM; Tau fibril ThT: 16µM

Results for Cn1c(=O)c(C(=O)CN2CCN(Cc3ccc4c(c3)OCO4)CC2)c(N)n(Cc2ccccc2)c1=O ?
KDM4E inh: inactive; Tau fluor cs: inactive; TexasRed fluor: inactive; TRb SRC2 PPI: inactive; Tau fibril FP: inactive; Tau fibril ThT: inactive

What do the screens show for `Oc1ccc(/C=N/Nc2nccnc2Cl)c(O)c1`?
KDM4E inh: inconclusive; Tau fluor cs: inactive; TexasRed fluor: inactive; TRb SRC2 PPI: inactive; Tau fibril FP: inactive; Tau fibril ThT: inconclusive
